This passage reports Potency, viability and viability (% of control) results from PubChem BioAssay (NCATS).

By viability is commonly meant a read-out of living cells in per cent, often relative to untreated cells.

Assay [1] is described as follows: BET inhibitor-based combinations targeting novel dependencies in MECOM-rearranged (r) AML: SET-2 cell line (AID 2202231). Also: nearly all actives have a fitted effect of over 35% in size.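 As to viability: plate controls were DMSO treated cells for no effect and wells without cells for full effect.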 As to conditions: SET-2 AML cells viability, CellTiter-Glo luminescence, 48 h; viability: active compounds read low, concentration not given here. In a few lines: (§1)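 Viability of cells (500 per well) is scored by luminescent CellTiter-Glo at 48 hr post-dosing. Eleven-point titrations are normalized to DMSO and empty controls and reduced to AUC values.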
Background: Cellular ATP, detected with luciferase, serves as a proxy for viable cell number.

A short description of assay [2]: BET inhibitor-based combinations targeting novel dependencies in MECOM-rearranged (r) AML: MV-4-11 cell line (AID 2202233). Also: nearly all actives have a fitted effect of over 45% in size. In a few lines: (§2)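 Using pin-tool transfer, drugs were added in 11 doses to cells (500/well), incubated 48 hr, and assessed with CellTiter-Glo. Z-AUC is a mean-centring transformation applied separately to each screened line.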
A short description of assay [3]: BET inhibitor-based combinations targeting novel dependencies in MECOM-rearranged (r) AML: UCSD-AML1 cell line (AID 2202235). Also: nearly all actives have a fitted effect of over 40% in size.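 As to viability (% of control): series mostly up to about 46 µM; plate controls were DMSO vehicle wells for no effect and blank wells for full effect.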 In a few lines:
as §2

A short description of assay [4]: BET inhibitor-based combinations targeting novel dependencies in MECOM-rearranged (r) AML: AML-191 cell line (AID 2202236; also: nearly all actives have a fitted effect of over 35% in size;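 as to viability (% of control): plate controls were vehicle wells for no effect and wells without cells for full effect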). In a few lines: as §1
A short description of assay [5]: BET inhibitor-based combinations targeting novel dependencies in MECOM-rearranged (r) AML: AML-194 cell line (AID 2202237; also: nearly all actives have a fitted effect of over 40% in size;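 as to viability (% of control): plate controls were vehicle wells for no effect and wells without cells for full effect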). In a few lines: as §1
Assay [6] can be described thus: BET inhibitor-based combinations targeting novel dependencies in MECOM-rearranged (r) AML: HNT-34 cell line (AID 2202234). Also: nearly all actives have a fitted effect of over 35% in size.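 As to viability (% of control): plate controls were vehicle wells for no effect and cell-free wells for full effect.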 In a few lines: as §2

Each structure is given as a SMILES string. Results filed as inconclusive are left out. Active and inactive are the calls of the source. Calls follow the shape of the dose curve; as a rule, active = well fitted curve in the direction sought with a large enough effect; inconclusive = small, poorly fitted or top-dose-only effect, or another doubt; inactive = no such curve, though single readings can be large; an effect the other way counts as inactive or inconclusive.
Potency is read from the fitted curve at half-maximal effect.

As for `O=C(O)CCC=CCC[C@@H]1[C@H](N2CCCCC2)[C@@H](O)C[C@@H]1OCc1ccc(-c2ccccc2)cc1`, the Potency in assay [1] is 1.18 µM (active). In addition, the Potency entry in assay [2], in assay [3], in assay [4] and in assay [5] was “inactive” each time.
Take `O=c1cc(N2CCOCC2)oc2c(-c3ccc4c(c3)OCCO4)csc12`: the Potency was 3.32 µM (active) in assay [1]; 2.09 µM (active) in assay [2]; 5.25 µM (active) in assay [6]; 3.32 µM (active) in assay [3]; 5.25 µM (active) in assay [4]; 2.95 µM (active) in assay [5].
Take `Fc1ccc(-c2csc3ncnc(NCc4ccc5c(c4)OCO5)c23)cc1`: the Potency in assay [1] was 5.9 µM (active); in assay [2] it was 20.9 µM (active); in assay [3], 20.9 µM (active); in assay [4], 16.6 µM (active).
Turning to `O=C1OC2(CCC(C(=O)Nc3ccn(-c4ccccc4F)n3)CC2)c2cnccc21` (stereo unspecified), in assay [1], the viability is 90.4% (inactive). The Potency was 3.32 µM (active) in assay [2] and 18.6 µM (active) in assay [4]. Also, the Potency result in assay [3] was “inactive”.
Regarding `CN(C)C/C=C/C(=O)Nc1cc2c(Nc3ccc(F)c(Cl)c3)ncnc2cc1O[C@H]1CCOC1`, the Potency was 4.68 µM (active) in assay [1]; 1.18 µM (active) in assay [2]; 2.95 µM (active) in assay [6]; 7.42 µM (active) in assay [4]; 7.42 µM (active) in assay [5].
`CC(=NNC(=O)c1cccc(S(=O)(=O)N2CCOCC2)c1)c1cc(Cl)ccc1O`: the Potency is 6.61 µM (active) in assay [1]; 7.42 µM (active) in assay [2]; 2.63 µM (active) in assay [6]; 5.25 µM (active) in assay [3]; 2.09 µM (active) in assay [4]; 4.68 µM (active) in assay [5].
In the case of `C=CC(=O)N1CCC(CNc2ncnc(N)c2-c2ccc(Oc3ccccc3)cc2)CC1`, the viability in assay [1] was 101% (inactive). In addition, the Potency in assay [2] was 13.2 µM (active). Also, the Potency result in assay [3] was “inactive”.
Turning to `COc1nc(OCc2cccc(-c3ccccc3)c2C)ccc1CNCCNC(C)=O`, the Potency in assay [1] is 26.3 µM (active); in assay [2], 16.6 µM (active); in assay [6], 26.3 µM (active); in assay [3] it was 20.9 µM (active); in assay [4], 18.6 µM (active); in assay [5], 26.3 µM (active).
`CCN(C(=O)c1ccccc1OC)c1cc2c(cc1N1CCNC[C@H]1C)n(C)c(=O)n2C`: the viability in assay [1] is 119% (inactive). For the same molecule, the Potency result in assay [2], in assay [6], in assay [3] and in assay [5] was “inactive” in each case.
With `CC(C)=CCC/C(C)=C/CC/C(C)=C/CSc1ccccc1C(=O)O`, the viability in assay [1] was 106% (inactive). In assay [2], the Potency is 11.8 µM (active). Moreover, the Potency entry in assay [3], in assay [4] and in assay [5] was “inactive” in each case.
With `COc1cc(OC)c(NC(=O)Nc2cc(C)on2)cc1Cl`, the viability in assay [1] was 115% (inactive). Also, the Potency entry in assay [6], in assay [3], in assay [4] and in assay [5] was “inactive” in each case.
Take `c1ccc(CNCc2ccc(CN3CCCNCCNCCCNCC3)cc2)nc1`: the viability in assay [1] was 110% (inactive). In addition, the Potency entry in assay [6], in assay [3], in assay [4] and in assay [5] was “inactive” in each case.
As to `CCn1c(=O)c(-c2ccc(-c3cncc(C)n3)cc2Cl)cc2cnc(NCCC3CCN(C)CC3)nc21`, the viability in assay [1] was 93.7% (inactive). Also, in assay [2], the Potency is 1.18 µM (active). The viability (% of control) in assay [5] is 89.1% [at 5.12 µM] (inactive).
For `NS(=O)(=O)c1ccc(Cc2c(-c3cccc(-c4ccccc4)c3)nn(-c3nc(C(=O)O)cs3)c2CC2CC2)cc1`, in assay [1], the viability was 106% (inactive). Besides, the Potency result in assay [6] and in assay [3] was “inactive” each time. The Potency in assay [4] was 7.42 µM (active).
As to `C=CC[C@@H]1/C=C(\C)C[C@H](C)C[C@H](OC)[C@H]2O[C@@](O)(C(=O)C(=O)N3CCCC[C@H]3C(=O)O[C@H](/C(C)=C/[C@@H]3CC[C@@H](O)[C@H](OC)C3)[C@H](C)[C@@H](O)CC1=O)[C@H](C)C[C@@H]2OC`, in assay [1], the viability is 51.4% (inactive). Besides, the Potency was 23.5 µM (active) in assay [6], 26.3 µM (active) in assay [3], 18.6 µM (active) in assay [4] and 20.9 µM (active) in assay [5].
`CS(=O)(=O)c1ccc([C@@H](CC2CCCC2)C(=O)Nc2nccs2)cc1`: the viability in assay [1] was 79.4% (inactive). The Potency result in assay [6], in assay [3] and in assay [4] was “inactive” throughout.
`CN(C(=O)CNC(=O)/C=C/c1cccc(Cl)c1)C1CCS(=O)(=O)CC1`: the Potency in assay [1] was 0.662 µM (active). The Potency result in assay [6] and in assay [3] was “inactive” each time.
Consider `NC1=N[C@@]2(c3cc(NC(=O)c4ccc(F)cn4)ccc3F)COC[C@H]2CS1`, for which the viability in assay [1] was 112% (inactive). Also, the Potency entry in assay [6], in assay [3], in assay [4] and in assay [5] was “inactive” each time.
Consider `CNC(=O)Cn1cc(-c2ccc3c(c2)C(F)CC32NC(=O)N(CC(=O)N(Cc3ccc(F)cc3)C(C)C(F)(F)F)C2=O)cn1` (stereo unspecified), for which the Potency in assay [1] is 3.72 µM (active); in assay [6] it was 0.0833 µM (active); in assay [3], 0.148 µM (active).
In the case of `O=C(NCc1ccccc1)[C@H](Cc1ccccc1)NC(=O)[C@H]1O[C@@H]1C(=O)NCCc1ccc(O)cc1`, in assay [1], the viability was 105% (inactive). The Potency in assay [2] is 23.5 µM (active). For the same molecule, the Potency result in assay [4] and in assay [5] was “inactive” throughout.
As to `CCOC(=O)C1=C(C)NC(=S)NC1c1cccc(O)c1` (stereo unspecified), in assay [1], the viability was 98.4% (inactive). Besides, the Potency in assay [6] was 18.6 µM (active).
As for `Cc1cc(Nc2cc(N)ncn2)c(=O)n2c1C(=O)NC21CCCCC1`, in assay [1], the viability was 117% (inactive). Further, the Potency in assay [2] is 8.11 µM (active). In addition, the Potency entry in assay [3] and in assay [5] was “inactive” throughout.
